Among the data in PubChem BioAssay (NCI) are growth inhibition values, retold here.

Compounds without any hit were thinned out: in the full panel of roughly 79,000, 15% have a hit. Unmarked numbers belong to inactive results. Active and inactive are the calls of the source. Rule as the data show it: active = growth inhibition above about 70%; inactive = the rest.

The test is described as follows: NCI Yeast Anticancer Drug Screen. Data for the mlh1 rad18 strain (AID 175). Conditions: S. cerevisiae mlh1 rad18 strain growth inhibition; at 50.0 µM; active compounds read high. The gist of the method: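 Cells of a genetically altered yeast strain, deficient in DNA damage repair, were treated with compound. Their growth was then compared with that of vehicle-treated cultures to give inhibition.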
As to `CCCCCCCCCCS(=O)(=O)Nc1ccc(C(=O)NN)cc1`, the growth inhibition is 92.7% (active).
For `ON(C(=Nc1ccc(Cl)cc1)c1ccccc1)c1ccccc1`, the growth inhibition is 99% (active).
Next, `Cc1ccc(-c2c(N)[n+]([O-])c3ccccc3[n+]2[O-])cc1`: 99% (active).
Next, `NC(=O)C12OC3CC(CC(C3)O1)O2`: 11.2%; `C=C(C)[P+](C)(c1ccccc1)c1ccccc1`: 29.3%.
Next, `CCC(C)SC1SCC2C(=O)N(C)C3(CC3C)C(=O)OCC(NC(=O)c3nc4ccccc4cc3O)C(=O)NC(C)C(=O)N(C)C1C(=O)N(C)C1(CC1C)C(=O)OCC(NC(=O)c1nc3ccccc3cc1O)C(=O)NC(C)C(=O)N2C` (stereo not given): 89.8% (active).
In the case of `COc1ccc2ccc(=O)oc2c1CC=C(C)C`, the growth inhibition is 31.5%.
Next, `O=c1ccn(C2OC(COC(c3ccccc3)(c3ccccc3)c3ccccc3)C(O)C2O)c(=O)[nH]1` (stereo not given): 90.3% (active).
Next, `O=C1C(=O)C(Cc2ccccc2)(c2ccccc2)C(=O)N1c1ccccc1` (stereo not given): 40.4%.
Consider `CCC(O)C(O)(c1ccccc1)c1nc2ccccc2s1` (stereo not given), for which the growth inhibition was 15.1%.
As for `c1ccc(-n2ncc3ccc4cccn4c32)cc1`, the growth inhibition was 47.7%.
Next, `O=C(c1ccc([N+](=O)[O-])cc1)C(Br)C(Br)c1ccnc2ccccc12` (stereo not given): 98.8% (active); `[Cl][Sn]1([Cl])[CH2]CC[CH2][Sn]([Cl])([Cl])[CH2]CC[CH2][Sn]([Cl])([Cl])[CH2]CC[CH2][Sn]([Cl])([Cl])[CH2]CC[CH2]1`: 94% (active); `Nc1ccc(O)c(=O)cc1`: 59.9%.
Next, `CC(C)c1cc(C(=O)[O-])c(O)c(C(C)C)c1.CC(C)c1cc(C(=O)[O-])c(O)c(C(C)C)c1.CC(C)c1cc(C(=O)[O-])c(O)c(C(C)C)c1.CC(C)c1cc(C(=O)[O-])c(O)c(C(C)C)c1.CC(C)c1cc(C(=O)[O-])c(O)c(C(C)C)c1.CC(C)c1cc(C(=O)[O-])c(O)c(C(C)C)c1.[Cu+2].[Mn+2].[Mn+2]`: 82.1% (active).
Next, `CC1=C(C(=O)Nc2cccc(C(F)(F)F)c2)C(c2ccccc2F)C(C(=O)Nc2cccc(C(F)(F)F)c2)=C(C)N1`: 80.4% (active); `O=C(c1ccccc1)C(C(=O)c1ccccc1)c1ccc2ccccc2n1`: 22.9%.
Consider `NC(=S)N1N=C2c3ccccc3CC[C@H]2[C@@H]1c1cccs1`, for which the growth inhibition was 51.3%.
Next, `O=CC(O)CN1CCCC1` (stereo not given): 92.9% (active).
Next, `CCCCCN(CCCCC)CC(C)(C)C(O)c1ccc(OC)c2ccccc12` (stereo not given): 77.3% (active); `CSC(=S)n1nc(-c2cccs2)c(N=Nc2ccccc2)c1C(F)(F)F`: 94.4% (active).
Next, `CC(O)C1CCCC[N+]1(C)C` (stereo not given): -18.6%; `CCCCCCCCCCCC(=O)N(CCOC(=O)c1ccco1)CCOC(=O)c1ccco1`: 98.8% (active).
With `CCOC(=O)NC(=S)Nc1ccsc1`, the growth inhibition is 29.9%.
`O=C(O)c1ccc(C(O)(c2ccccc2)c2ccccc2)cc1`: the growth inhibition was 96.4% (active).
Next, `N#CSCCSCc1ccc(Cl)cc1`: 99.3% (active); `CN(/N=C\c1ccc(Cl)cc1)C(c1ccc(Cl)cc1)N(C)/N=C/c1ccc(Cl)cc1` (stereo not given): 30.2%.
Consider `CC(C)(C)[Si](C)(C)OCC1OC(n2cc(I)c(N)nc2=O)C(O[Si](C)(C)C(C)(C)C)C1O[Si](C)(C)C(C)(C)C` (stereo not given), for which the growth inhibition was 86.7% (active).
Next, `O=C1C(=O)c2cc(Br)cc([N+](=O)[O-])c2-c2ccc(Br)cc21`: 98.4% (active).
Next, `C(=NCCc1ccccc1)c1ccccc1B1OB(c2ccccc2C=NCCc2ccccc2)OB(c2ccccc2C=NCCc2ccccc2)O1`: 99.5% (active).
Next, `O=[N+]([O-])c1ccc(-c2ccccc2Cl)c([N+](=O)[O-])c1`: 93.7% (active); `CC12CCC(=O)C=C1CCC1C2CCC2(C)C(c3cnc[nH]3)CCC12` (stereo not given): 39.1%; `COc1cccc(C2CC(C)(O)Oc3cc4c(cc32)OCO4)c1` (stereo not given): 53%.
On to `N/C(=N\N=C\c1cc(I)cc(I)c1O)NO`, for which the growth inhibition is 97.9% (active).
Next, `Cc1ccc2nn(-c3ccc(O)cc3)nc2c1`: 74.2% (active); `COC(=O)C1=C(NC(=O)Nc2ccc(Cl)cc2)OC(C)(C)C1c1ccc(Cl)cc1` (stereo not given): 96.8% (active); `CCCC/C=C\CCCCCCCCCC1=C(O)C(=O)C=C(OC)C1=O`: 57.7%.
As for `Cc1nn(C(=O)c2ccccc2O)c2c1C(c1ccco1)SC(N)=N2` (stereo not given), the growth inhibition was 59.3%.
Next, `CC1=C(CO)C(=O)O[C@@H]([C@@H](C)[C@H]2CC[C@H]3[C@@H]4C[C@@H](O)C5=CC=CC(=O)[C@]5(C)[C@H]4CC[C@]23C)C1`: 90.5% (active).
Next, `O=C(CNC(=O)Nc1ccc(NC(=O)NCC(=O)Nc2ccc(C3=NCCN3)cc2)cc1)Nc1ccc(C2=NCCN2)cc1`: 95.2% (active).
